This passage reports z-score results from PubChem BioAssay.

Activity calls are given as the source filed them.

Chain of Homeobox protein Hox-A13 (Mus musculus) (Q62424 whole entry, looked up): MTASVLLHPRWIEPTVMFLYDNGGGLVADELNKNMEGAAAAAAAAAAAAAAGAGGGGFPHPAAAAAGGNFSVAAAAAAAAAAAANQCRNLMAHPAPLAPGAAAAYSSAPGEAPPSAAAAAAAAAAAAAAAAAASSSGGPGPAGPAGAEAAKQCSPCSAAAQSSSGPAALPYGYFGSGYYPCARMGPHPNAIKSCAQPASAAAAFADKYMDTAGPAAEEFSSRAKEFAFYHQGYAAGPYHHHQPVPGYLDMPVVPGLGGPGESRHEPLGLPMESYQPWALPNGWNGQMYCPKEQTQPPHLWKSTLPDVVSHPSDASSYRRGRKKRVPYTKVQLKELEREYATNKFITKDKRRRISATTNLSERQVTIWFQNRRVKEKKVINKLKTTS

This assay has as its target Homeobox protein Hox-A13 (Mus musculus) (UniProt Q62424). In words: disruptors of Hoxa13 oligonucleotide interaction – biochemical, fluorescence polarization, labeled oligonucleotide, primary screen (AID 1185). Particulars: Hoxa13:DNA binding, 15 min, higher = more signal, called active from +8 up or from −8 down.
Regarding `COc1cccc(C)c1NC(=O)O[C@H]1[C@H](OC(=O)Nc2ccccc2)[C@@H](OC(=O)Nc2ccccc2)[C@@H](OC)O[C@@H]1CO`, the z-score was -4.95 (inactive).

Consider `[N-]=[N+]=NCc1ccccc1C[C@@]1(C(=O)NCCN2CCOCC2)N=C(c2ccc(OCCCO)cc2)O[C@@H]1c1ccccc1`, for which the z-score is -4.43 (inactive).

Take `C=CC[C@H](O)c1ccc(O)c(F)c1`: the z-score was -1.51 (inactive).

In the case of `Cc1ccc(S(=O)(=O)N2[C@@H](c3ccccc3)C(C(=O)O)=CC[C@H]2c2ccc(F)cc2)cc1`, the z-score was -5.57 (inactive).

Consider `C=CCNC(=O)[C@H]1[C@@H]2C(=O)O[C@@H](c3ccccc3)[C@@H](c3ccccc3)N2[C@@H](c2ccc(O)cc2)[C@]12C(=O)N(C(=O)OCCOC)c1ccc(C#Cc3ccc(OC)cc3)cc12`, for which the z-score is -1.16 (inactive).

For the compound `CC(C)(C)OC(=O)CC[C@]1(C(=O)N2CCOCC2)COC(c2ccc(OCCCO)cc2)=N1`, the z-score was -3.78 (inactive).

Take `C=CCNC(=O)[C@@H]1[C@H]2C(=O)O[C@H](c3ccccc3)[C@H](c3ccccc3)N2[C@H](c2ccc(O)cc2)[C@@]12C(=O)Nc1ccc(C#CC3=CCCCC3)cc12`: the z-score was 0.828 (inactive).

On to `CCOC(=O)C[C@H]1[C@H](OC(=O)Cc2ccc3c(c2)OCO3)[C@@H](NC(=O)CC(C)C)c2cc(OCCCO)ccc2N1C(=O)c1ccc2ccccc2n1`, for which the z-score is -4.65 (inactive).

Take `COc1cc2c(cc1OC)CN(C(=O)[C@@H]1[C@H]3C(=O)O[C@H](c4ccccc4)[C@H](c4ccccc4)N3[C@H](c3ccc(O)cc3)[C@@]13C(=O)Nc1ccc(C#CC4=CCCCC4)cc13)CC2`: the z-score was 2.74 (inactive).

`CCOC(=O)C1=CCC(c2ccncc2)N(S(=O)(=O)c2ccc(C)cc2)C1` (stereo unspecified): the z-score is -4.63 (inactive).

Turning to `C=CCC(OC(C)=O)[C@@H]1[C@@H](N(Cc2cccc3ccccc23)C(=O)c2ccc(C)cc2)c2cc(OCCCO)ccc2N1C(=O)Cc1ccc2ccccc2c1` (stereo partly specified), the z-score was -0.0782 (inactive).

On to `COc1ccc(NN2C(C(O)c3ccc(F)cc3)C=CC3C(=O)N(C4CCCCC4)C(=O)C32)cc1` (stereo unspecified), for which the z-score was -4.3 (inactive).

Turning to `CCCCCN1CC=CC23O[C@@H]4/C=C\CCCOC(=O)C4[C@H]2C(=O)N(CCO)[C@@H]3C1=O` (stereo partly specified), the z-score was -3.77 (inactive).

With `O=C1NC(=O)C2C1C=CC(C(O)c1ccc(F)cc1)N2Nc1ccc(Cl)cc1Cl` (stereo unspecified), the z-score was -5.48 (inactive).

Turning to `COC(=O)[C@@]1(Cc2ccc(F)cc2)[C@H]2c3cc(C(=O)N4CCCC4)n(Cc4ccc(C(F)(F)F)nc4)c3C[C@H]2CN1C(=O)c1ccccc1`, the z-score was -3.29 (inactive).

Turning to `CC[C@@H](O[Si](C#C[Si](C(C)C)(C(C)C)C(C)C)(C(C)C)C(C)C)c1cn([C@H](CO)Cc2ccccc2)nn1`, the z-score is -1.31 (inactive).

Take `[N-]=[N+]=NCc1ccccc1C[C@]1(C(=O)N2CCCCC2)COC(c2ccc(OCCCO)cc2)=N1`: the z-score was -6.04 (inactive).

`C=C(C(=O)CC[C@H](OC(=O)c1ccccc1-c1ccccc1C(=O)O)c1ccc(OCCO)cc1)C(C)C`: the z-score was -6.36 (inactive).

As to `COCCOC(=O)N1C(=O)[C@@]2(c3cc(C#CCCO)ccc31)[C@H](c1ccc(O)cc1)N1[C@H](c3ccccc3)[C@H](c3ccccc3)OC(=O)[C@H]1[C@@H]2C(=O)NC[C@H](O)c1ccccc1`, the z-score was -2.51 (inactive).

As for `CCCCC(=C=CC[C@@H](O)c1ccccc1OCCO)C[C@@H](O)c1ccccn1`, the z-score was -5.1 (inactive).

For the compound `COC(=O)[C@]1(Cc2ccccc2CN=[N+]=[N-])N=C(c2ccc(OCCCO)cc2)O[C@@H]1c1ccccc1N=[N+]=[N-]`, the z-score was 0.381 (inactive).

On to `O=C1O[C@H](c2ccccc2)[C@H](c2ccccc2)N2[C@H]1[C@@H](C(=O)O)[C@]1(C(=O)Nc3ccccc31)[C@H]2c1ccc(OCCO)cc1`, for which the z-score is -6.4 (inactive).

For `CC(C)C[C@@H]1NC(=O)[C@H]2C[C@@H](C(=O)O)[C@@H](c3cccc(OCCO)c3)N2C1=O`, the z-score is -2.46 (inactive).

As for `O=C1C[C@@](C(=O)NCC(F)(F)F)(c2ccc([N+](=O)[O-])cc2)[C@@H](c2ccc(CO)cc2I)N1CC12CC3CC(CC(C3)C1)C2`, the z-score is -2.47 (inactive).

Consider `CCCC=C(CCC)[C@@H](NC(=O)c1ccc(C(=O)OC)cc1)c1ccc(C(=O)OC)cc1`, for which the z-score is -2.06 (inactive).

Regarding `CC1(C)OB(/C=C\CC(OC(=O)c2ccncc2)c2ccccc2)OC1(C)C` (stereo unspecified), the z-score is -3.16 (inactive).
